Reference: the supplement of paper PMC9023506
Counter-ions that a name gives are not always drawn.

The compounds below were run on Danio rerio larvae (5 dpf) (assay: optomotor response to blue moving lines, difference vs DMSO (percentage points (treated minus DMSO)); higher = more of the behaviour than the DMSO vehicle control). Conditions: 10 µM; exposure time: 3 h pre-incubation + 3 h imaging.
Description: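 5-dpf wild-type zebrafish larvae were imaged in 96-well plates. They were treated with 190 Tocris FDA-approved drugs at 10 µM (1 µl/ml DMSO) for 3 h before and 3 h during imaging at 28.5 °C, 48 larvae per drug. Automated image analysis gave % time moving and optomotor responses. Values are drug group mean minus DMSO vehicle mean (n=844), in percentage points, for 10 behaviours.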

SMILES | optomotor response to blue moving lines
CC[C@@H](C(N)=O)N1CCCC1=O [Levetiracetam] | 6.19
COc1ccc(C(CN(C)C)C2(O)CCCCC2)cc1 (configuration not stated) [Venlafaxine hydrochloride] | 3.9
C=CCN1C[C@H](C(=O)N(CCCN(C)C)C(=O)NCC)C[C@@H]2c3cccc4[nH]cc(c34)C[C@H]21 [Cabergoline] | -0.85
N[C@@H]1C[C@H]1c1ccccc1 [Tranylcypromine hydrochloride] | 13.5
CC(C)C[C@H]1C(=O)N2CCC[C@H]2[C@]2(O)O[C@](NC(=O)[C@@H]3C=C4c5cccc6[nH]c(Br)c(c56)C[C@H]4N(C)C3)(C(C)C)C(=O)N12 [Bromocriptine mesylate] | -29.3
CC(O)(CS(=O)(=O)c1ccc(F)cc1)C(=O)Nc1ccc(C#N)c(C(F)(F)F)c1 (configuration not stated) [Bicalutamide] | -16.6
COc1cc2c(cc1OC)C1CC(=O)C(CC(C)C)CN1CC2 (configuration not stated) [Tetrabenazine] | -7.81
Cc1cccc([C@H](C)c2c[nH]cn2)c1C [Dexmedetomidine hydrochloride] | -12.4
CN1C[C@H](C(=O)N[C@]2(C)O[C@@]3(O)[C@@H]4CCCN4C(=O)[C@H](Cc4ccccc4)N3C2=O)C[C@@H]2c3cccc4[nH]cc(c34)C[C@H]21 [Dihydroergotamine mesylate] | 12.8
CCN(C)C(=O)Oc1cccc([C@H](C)N(C)C)c1 [Rivastigmine tartrate] | 1.1
O=c1[nH]c2ccccc2n1C1CCN(CCCC(c2ccc(F)cc2)c2ccc(F)cc2)CC1 [Pimozide] | -7.76
C=C1C[C@@H]2[C@H](CC[C@]3(C)C(=O)CC[C@@H]23)[C@@]2(C)C=CC(=O)C=C12 [Exemestane] | -2.19
